We go through 34 molecules from ChEMBL document CHEMBL3433997, “St. Jude Leishmania screening dataset” (2016).

In general, inhibition refers to the drop in the measured response relative to a control, in per cent.

Format in all cases: functional
The target in experiment [1] is Solute carrier family 2, facilitated glucose transporter member 1 (Homo sapiens) (UniProt P11166). Kind of experiment: ST_JUDE_LEISH: Cytotoxicity at 2uM final concentration against transgenic Leishmania Mexicana promastigotes LmGLUT1 that are glucose transport deficient and complemented with the human glucose transporter GLUT1. Activity is measured by DNA content using SYBR green in vitro.

Experiment [2] has as its target Hexose transporter 1 (Plasmodium falciparum) (UniProt O97467). Kind of experiment: ST_JUDE_LEISH: Cytotoxicity at 2uM final concentration against transgenic Leishmania Mexicana promastigotes LmPfHT that are glucose transport deficient and complemented with the Plasmodium falciparum hexose transporter. Activity is measured by DNA content using SYBR green in vitro.

The target of experiment [3] is Glucose transporter (Leishmania mexicana) (UniProt O61059). Kind of experiment: ST_JUDE_LEISH: Cytotoxicity at 2uM final concentration against transgenic Leishmania Mexicana promastigotes LmGT2 that are glucose transport deficient and complemented with the L. Mexicana glucose transporter 2. Activity is measured by DNA content using SYBR green in vitro.

Chain of Solute carrier family 2, facilitated glucose transporter member 1 (Homo sapiens) (P11166 whole entry): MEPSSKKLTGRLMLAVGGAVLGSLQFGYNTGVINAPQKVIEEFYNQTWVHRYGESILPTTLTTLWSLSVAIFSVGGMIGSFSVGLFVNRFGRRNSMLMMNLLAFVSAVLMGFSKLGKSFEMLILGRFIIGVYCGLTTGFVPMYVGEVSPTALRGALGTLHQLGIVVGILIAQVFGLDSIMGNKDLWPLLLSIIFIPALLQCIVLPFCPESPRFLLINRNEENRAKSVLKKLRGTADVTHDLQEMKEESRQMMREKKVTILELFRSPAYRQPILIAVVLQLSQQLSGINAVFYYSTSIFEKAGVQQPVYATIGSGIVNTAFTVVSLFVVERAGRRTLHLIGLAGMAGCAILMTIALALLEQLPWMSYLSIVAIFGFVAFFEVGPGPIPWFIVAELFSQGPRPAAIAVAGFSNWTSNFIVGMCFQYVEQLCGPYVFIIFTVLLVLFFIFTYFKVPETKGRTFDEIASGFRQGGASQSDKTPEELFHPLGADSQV

Turning to `Nc1nc(N)c2nc(C3CC=CCC3)c(N)nc2n1` (configuration not stated), the inhibition is 2.95% in experiment [1], 3.81% in experiment [2] and -0.04% in experiment [3].
As for `Cc1ccc(CN2CCCCC(NC(=O)c3cc4ccccc4s3)C2)cc1` (configuration not stated), the inhibition is 0.16% in experiment [1], 0.49% in experiment [2] and -8.68% in experiment [3].
With `COc1ccccc1CCNc1nc(C)cc(N[C@@H](Cc2ccccc2)C(=O)NCCc2ccccc2)n1`, the results for the inhibition in experiment [1], in experiment [2] and in experiment [3] were 7.15%, 7.61% and 2.86%, respectively.
Consider `Cc1ccc(F)c(OCC2CCCN(c3ccc(C(=O)NC4CC4)cn3)C2)c1` (configuration not stated), for which the inhibition in experiment [1] was 3.46%; in experiment [2], 4.3%; in experiment [3] it was 2.18%.
Consider `COc1cc2nc(N3CCC(CNC(=O)c4ccc(C(C)=O)cc4)CC3)nc(N)c2cc1OC`, for which the values for the inhibition in experiment [1], in experiment [2] and in experiment [3] were 2.39%, 2.18% and 3.9%, respectively.
As for `OC(c1ccccc1)C1CN(CCC2CC3CCC2C3)CCC1(O)c1ccccc1` (configuration not stated), the inhibition in experiment [1] was -0.77%; in experiment [2] it was -3.69%; in experiment [3], -3.24%.
Take `NS(=O)(=O)c1cccc(Nc2nccc(-c3c(-c4cccc(NC(=O)c5c(F)cccc5F)c4)nn4ccccc34)n2)c1`: the inhibition worked out at 2.78% in experiment [1], 7.67% in experiment [2] and 1.61% in experiment [3].
With `COc1cc(C(=O)N2CCN(C(C)C)CC2)ccc1CN(C)CCCN1CCN(c2cccc(Cl)c2Cl)CC1`, the inhibition turned out to be 0.76% in experiment [1], 0.33% in experiment [2] and 0.31% in experiment [3].
`Fc1ccc2[nH]c3c(NCCN4CCCCC4)ncnc3c2c1`: the inhibition in experiment [1] was -3.47%; in experiment [2], -0.73%; in experiment [3], -1.11%.
For `COc1ccc(C=Cc2ccc(-c3c(C)[nH]c(C)c(Cl)c3=O)cc2)cc1OC`, the inhibition is -0.83% in experiment [1], -2.94% in experiment [2] and 0.92% in experiment [3].
Taken in the same sequence, the figures for `COc1ccc(NC(=O)NC2CCN(CCCOc3cc(C)nc4ccccc34)CC2)cc1OC` were 0.88%, 1.97% and -3.5%.
Turning to `COc1ccc(-c2cccc(NC(=O)c3ccc(F)cc3)c2)cc1CN1CCCN(C)CC1`, the inhibition in experiment [1] came out at 11.2%; in experiment [2], 9.38%; in experiment [3], 7.43%.
`COc1ccc(CN2CCC(NCc3cccc([N+](=O)[O-])c3)CC2)cc1`: the inhibition in experiment [1] is 5.28%; in experiment [2] it was 7.16%; in experiment [3], 6.36%.
In the case of `C=CCn1c(Sc2ccc(C#N)c([N+](=O)[O-])c2)nnc1-c1cccc(Cl)c1`, the inhibition was -1.46% in experiment [1], -0.51% in experiment [2] and -1.95% in experiment [3].
`Cc1nc(-c2cccc(NCc3ccccc3)c2)[nH]c1C`: the results for the inhibition in experiment [1], in experiment [2] and in experiment [3] were 6.94%, 7.04% and 1.13%, respectively.
On to `Cc1ccc(F)c(NC(=O)c2c(-c3c(F)cccc3Cl)noc2C)c1`, for which the inhibition is -0.89% in experiment [1], 2.09% in experiment [2] and 1.42% in experiment [3].
For `O=C(Nc1ccc(OC2CCN(Cc3ccc(F)cc3)C2)cc1)c1cccs1` (configuration not stated) the same measures were -3.81%, -1.65% and -0.11%.
As to `CCN1CCN(Cc2ccc(NC(=O)c3cc4ccc5cccnc5c4[nH]3)cc2)CC1`, the inhibition worked out at 17.2% in experiment [1], 15.9% in experiment [2] and 11.4% in experiment [3].
For `NS(=O)(=O)c1ccc(CNc2ccc3ncc(-c4ccc(OC(F)(F)F)cc4)n3n2)cc1`, the values for the inhibition in experiment [1], in experiment [2] and in experiment [3] were 4.71%, 4.62% and 4.53%, respectively.
Turning to `c1ccc(-c2nc(NCCCn3ccnc3)cc(-c3ccncc3)n2)cc1`, the inhibition in experiment [1] was 3.22%; in experiment [2], 4.55%; in experiment [3], 1.25%.
For `c1ccc2c(CNc3nc(NCC4CCCCC4)nc4[nH]cnc34)cccc2c1` the same measures were 4.27%, 5.29% and 2.36%.
Turning to `COc1ccc(Nc2ncc3c(-c4cccc(NC(=O)Cc5cccnc5)c4)c[nH]c3n2)cc1OC`, the inhibition is -2.6% in experiment [1], -0.55% in experiment [2] and -1.58% in experiment [3].
`Nc1ncnc2cc(-c3cccc(S(N)(=O)=O)c3)sc12`: the inhibition in experiment [1] amounted to 0.46%; in experiment [2], 3.15%; in experiment [3], 5.9%.
Regarding `CN1CCN(c2cccc(Nc3nccc(NCC(O)c4ccccc4)n3)c2)CC1` (configuration not stated), the inhibition came to 1.83% in experiment [1], 1.6% in experiment [2] and 0.06% in experiment [3].
Taken in the same sequence, the figures for `CS(=O)(=O)NCCCNCc1cccc(-c2ccc(-c3nc4cc(C(F)(F)F)ccc4[nH]3)s2)c1` were 1.55%, 2.21% and 1.74%.
For `Cc1ccc(O)cc1Nc1c(C(N)=O)cnc2ccc(-c3cncs3)cc12`, the inhibition in experiment [1] is -2.06%; in experiment [2] it was -0.39%; in experiment [3], -1.28%.
For the molecule `CC(C)(CN)c1nc(-c2ccc(Cl)c(O)c2)c(-c2ccncc2)[nH]1`, the inhibition is -2.49% in experiment [1], 0.02% in experiment [2] and 1.18% in experiment [3].
As to `CC1CN(Cc2ccc(-c3cccc(-c4nc5cc(F)ccc5[nH]4)c3)cc2)CC(C)O1` (configuration not stated), the inhibition in experiment [1] turned out to be 1.55%; in experiment [2], 7.65%; in experiment [3] it was 2.46%.
With `CCCc1cc(Cc2cnc(N)nc2N)cc(CCC)c1OC`, the values for the inhibition in experiment [1], in experiment [2] and in experiment [3] were 4.11%, 1.27% and -2.49%, respectively.
Take `COc1ccccc1C1CCN(C2CCC(NC(=O)/C=C/c3cc(F)cc(C(F)(F)F)c3)CC2)CC1` (configuration not stated): the values for the inhibition in experiment [1], in experiment [2] and in experiment [3] were -0.82%, 0.7% and 1.96%, respectively.
`CCc1ccc(NC(=O)c2ccc(CN3CCCN(Cc4cccc(Cl)c4)CC3)cc2)cc1`: the inhibition was 1.47% in experiment [1], 2.69% in experiment [2] and 2.29% in experiment [3].
Consider `Cc1cc(=NN=Cc2ccc(F)cc2)c2cc(C(F)(F)F)ccc2[nH]1`, for which the results for the inhibition in experiment [1], in experiment [2] and in experiment [3] were 2.35%, 2.57% and 0.92%, respectively.
For `CC1CN(c2cnn(C/C=C/c3ccc(NC(=O)c4ccc5nonc5c4)cc3)c(=O)c2Cl)CC(C)N1` (configuration not stated), the results for the inhibition in experiment [1], in experiment [2] and in experiment [3] were 4.72%, 4.17% and 3.26%, respectively.
Taken in the same sequence, the figures for `Cn1ncc2ccc(Nc3nccc(-c4ccc5c(c4)c(N)nn5C)n3)cc21` were 93.3%, 97.5% and 93.8%.
